According to PubChem BioAssay (NCATS):
Inconclusive results are not listed. Calls of active or inactive are those of the source. Calls follow the shape of the dose curve; as a rule, active = well fitted inhibition curve with a large enough effect; inconclusive = small, poorly fitted or top-dose-only effect; inactive = flat fitted curve, though single readings scatter.

Key:
Experiment in all cases: qHTS profiling for inhibitors of Plasmodium falciparum proliferation (AID 504749); also: nearly all actives have a fitted effect of over 60% in size
Settings in all cases: P. falciparum in erythrocytes, SYBR Green DNA, 72 h; series mostly up to 28.7 µM
CP265 = system: CP265
Summary of the method: (§1)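 P. falciparum-infected erythrocytes (0.3% parasitemia, 2.5% hematocrit) incubated with compound 72 h at 37 C, 5% CO2. Parasite DNA detected by SYBR Green after lysis, overnight at room temperature; normalised to 0.29 uM artemisinin and DMSO.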

CP266 = system: CP266
Summary of the method: as §1

CP268 = system: CP268
Summary of the method: as §1

CP269 = system: CP269
Summary of the method: as §1

CP286 = system: CP286
Summary of the method: as §1

CP291 = system: CP291
Summary of the method: as §1

CP297 = system: CP297
Summary of the method: as §1

CP305 = system: CP305
Summary of the method: as §1

CP325 = system: CP325
Summary of the method: as §1

CP329 = system: CP329
Summary of the method: as §1

CP335 = system: CP335
Summary of the method: as §1

DFO2036 = system: DFO2036
Summary of the method: as §1

DIV14 = system: DIV14
Summary of the method: as §1

DIV17 = system: DIV17
Summary of the method: as §1

DIV30 = system: DIV30
Summary of the method: as §1

Dd2 = system: Dd2
Summary of the method: as §1

ECU = system: ECU
Summary of the method: as §1

HB3 = system: HB3
Summary of the method: as §1

ICS = system: ICS
Summary of the method: as §1

N140 = system: N140
Summary of the method: as §1

P93_24 = system: P93_24
Summary of the method: as §1

P94_40 = system: P94_40
Summary of the method: as §1

PAD = system: PAD
Summary of the method: as §1

PC15 = system: PC15
Summary of the method: as §1

PC26 = system: PC26
Summary of the method: as §1

SC27B = system: SC27B
Summary of the method: as §1

TAB109 = system: TAB109
Summary of the method: as §1

TAB113 = system: TAB113
Summary of the method: as §1

TAB165 = system: TAB165
Summary of the method: as §1

W2 = system: W2
Summary of the method: as §1

Measured: Potency
Potency is read from the fitted curve at half-maximal effect.

C/C=C\C[C@H](C)[C@H](O)[C@H]1C(=O)N[C@@H](CC)C(=O)N(C)CC(=O)N(C)[C@@H](CC(C)C)C(=O)N[C@@H](C(C)C)C(=O)N(C)[C@@H](CC(C)C)C(=O)N[C@@H](C)C(=O)N[C@@H](C)C(=O)N(C)[C@@H](CC(C)C)C(=O)N(C)[C@@H](CC(C)C)C(=O)N(C)[C@@H](C(C)C)C(=O)N1C
active: CP265 3.55 µM | CP266 10.7 µM | CP268 15.1 µM | CP269 6.01 µM | CP286 7.08 µM | CP291 10.7 µM | CP297 4.78 µM | CP305 6.01 µM | CP325 7.57 µM | CP329 6.01 µM | CP335 4.26 µM | DFO2036 2.51 µM | DIV14 6.75 µM | DIV17 8.49 µM | DIV30 13.5 µM | Dd2 5.01 µM | ECU 2.24 µM | HB3 7.08 µM | ICS 3.98 µM | N140 2.82 µM | P93_24 5.01 µM | P94_40 5.01 µM | PAD 3.55 µM | PC15 11.2 µM | PC26 6.75 µM | SC27B 2.82 µM | TAB109 3.55 µM | TAB113 3.55 µM | TAB165 4.47 µM | W2 1.9 µM
